Unmarked numbers belong to inactive results. Results filed as inconclusive are left out. Where a call stands in place of a potency, no number is given. Active and inactive are the calls of the source. Unless noted, the call rests on the fitted dose curve; in most records, active means well fitted curve in the direction sought with a large enough effect in the repeat runs; inconclusive means weak or mixed curves; inactive means no such curve, though single readings can be large; an effect the other way counts as inactive or inconclusive.
Experiments:
[1] = qHTS assay to identify small molecule agonists of the hypoxia (HIF-1) signaling pathway (AID 1224846; active means well fitted activation curve with a large enough effect in the signal ratio in the repeat runs, not every such curve was filed as active; the % refers to the signal ratio)
Method in brief: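 Hypoxia-pathway activation was scored as increased beta-lactamase from an HRE-controlled reporter in ME-180 cells; plated at 2,000 cells per well with 0.5% dialyzed FBS, they were exposed 17 hrs to compounds and then given CCF4-AM.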

[2] = qHTS assay to identify small molecule agonists of H2AX - cell viability counter screen (AID 1224847; calls by dose curve; further: top concentration of the series differs between compounds; nearly all actives have a fitted effect of over 30% in size)
Method in brief: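 Cytotoxicity counter screen in wild-type CHO-K1 cells: a 3 hr compound treatment at 37C across 15 concentrations, followed by CellTiter-Glo luminescence to gauge viable cells.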

[3] = qHTS RealTime-Glo MT Cell Viability Assay in HepG2 cells - 24 hour (AID 1224867); further: nearly all actives have a fitted effect of over 50% in size
Method in brief: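 HepG2 cells were seeded at 600 cells/well together with NanoLuc luciferase and a cell-permeant prosubstrate, preincubated 5 h at 37 C/5% CO2, then pin-dosed with compounds in DMSO. Nonlytic luminescence from viable cells was read at each time point.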

[4] = qHTS RealTime-Glo MT Cell Viability Assay in HEK293 cells - 32 hour (AID 1224868); further: nearly all actives have a fitted effect of over 50% in size; further: potency means the concentration at half of the fitted maximal effect; on activity change, negative = cytotoxic: top concentration of the series differs between compounds
Method in brief: (§1)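 HEK293 cells were seeded at 600 cells/well together with NanoLuc luciferase and cell-permeant prosubstrate, preincubated 5 h at 37 C/5% CO2, then given compound in DMSO by pintool. Luminescence from viable-cell prosubstrate reduction was read repeatedly over 40 h.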

[5] = A CellTox Green Cytotoxicity Assay to monitor cytotoxicity in HEK293 cells - 0 hour (AID 1224869); further: nearly all actives have a fitted effect of over 50% in size
Method in brief: (§2)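 Seeding of HEK293 cells together with cytotoxicity dye preceded a 5 h incubation at 37 C/5% CO2. Test compounds in DMSO were then added and fluorescence monitored across 40 h.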

[6] = qHTS RealTime-Glo MT Cell Viability Assay in HepG2 cells - 40 hour (AID 1224870); further: nearly all actives have a fitted effect of over 50% in size
Method in brief: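 HepG2 cells mixed with RealTime-Glo MT reagents (NanoLuc plus cell-permeant prosubstrate) were seeded at 600 cells/well, incubated 5 h at 37 C/5% CO2, then pinned with compounds in DMSO; nonlytic luminescence tracked viability during 40 h treatment.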

[7] = A CellTox Green Cytotoxicity Assay to monitor cytotoxicity in HEK293 cells - 40 hour (AID 1224871); further: nearly all actives have a fitted effect of over 45% in size
Method in brief: as §2

[8] = qHTS RealTime-Glo MT Cell Viability Assay in HEK293 cells - 16 hour (AID 1224872)
Method in brief: as §1

Nc1ccncc1N
outcome [1]: inactive
outcome [2]: inactive
outcome [3]: inactive
Potency [4]: inactive
outcome [5]: inactive
Potency [6]: inactive
Potency [7]: inactive
Potency [8]: inactive

O=C(O)c1cc(C(=O)O)cc(C(=O)O)c1
outcome [1]: inactive
outcome [2]: inactive
outcome [3]: inactive
Potency [4]: inactive
outcome [5]: inactive
Potency [6]: inactive
Potency [7]: inactive
Potency [8]: inactive

OCCc1ccccn1
outcome [1]: inactive
outcome [2]: inactive
outcome [3]: inactive
Potency [4]: inactive
outcome [5]: inactive
Potency [6]: inactive
Potency [7]: inactive
Potency [8]: inactive

CCN1CCOCC1
outcome [1]: inactive
outcome [2]: inactive
outcome [3]: inactive
Potency [4]: inactive
outcome [5]: inactive
Potency [6]: inactive
Potency [7]: inactive
Potency [8]: inactive

CC[N+](CC)(CC(=O)Nc1c(C)cccc1C)Cc1ccccc1 (tested in a mixture with another compound)
outcome [1]: inactive
outcome [2]: inactive
outcome [3]: inactive
Potency [4]: inactive
Potency [6]: inactive
Potency [7]: inactive
Potency [8]: inactive

Cc1onc(-c2c(Cl)cccc2Cl)c1C(=O)Cl
outcome [1]: inactive
outcome [2]: inactive
outcome [3]: inactive
Potency [4]: inactive
outcome [5]: inactive
Potency [6]: inactive
Potency [7]: inactive
Potency [8]: inactive

NC(CCC(=O)O)C(=O)O (stereo unspecified)
outcome [1]: inactive
outcome [2]: inactive
outcome [3]: inactive
Potency [4]: inactive
outcome [5]: inactive
Potency [6]: inactive
Potency [7]: inactive
Potency [8]: inactive

CN1CCN(c2cc3c(nn2)Oc2ccccc2N3C)CC1
activation [1]: 0.831% [at 15.8 µM]
activity change, negative = cytotoxicity [2]: 0.295% [at 31.6 µM]
activity change, negative = cytotoxicity [3]: -0.547% [at 15.8 µM]
activity change, negative = cytotoxic [4]: 1.71% [at 15.8 µM]
cytotoxicity [5]: -3.85% [at 15.8 µM]
activity change, negative = cytotoxic [6]: 1.01% [at 15.8 µM]
cytotoxicity increase [7]: -14.2% [at 15.8 µM]
activity change, negative = cytotoxicity [8]: 0.378% [at 15.8 µM]

Nc1ccn([C@@H]2O[C@H](CO)[C@@H](O)C2(F)F)c(=O)n1
outcome [1]: inactive
outcome [2]: inactive
outcome [3]: inactive
Potency [4]: 1070 nM (active)
Potency [6]: inactive
Potency [7]: inactive

CCCCc1nc(Cl)c(CO)n1Cc1ccc(-c2ccccc2-c2nn[nH]n2)cc1
outcome [1]: inactive
outcome [2]: inactive
outcome [3]: inactive
Potency [4]: inactive
outcome [5]: inactive
Potency [6]: inactive
Potency [7]: inactive
Potency [8]: inactive

CCCCCCCCCCCCSC
outcome [1]: inactive
outcome [2]: inactive
outcome [3]: inactive
Potency [4]: inactive
outcome [5]: inactive
Potency [6]: inactive
Potency [7]: inactive
Potency [8]: inactive

N[C@@H](CCC(=O)O)C(=O)O
outcome [1]: inactive
outcome [2]: inactive
outcome [3]: inactive
Potency [4]: inactive
outcome [5]: inactive
Potency [6]: inactive
Potency [7]: inactive
Potency [8]: inactive

O=C(O)CCCC[P+](c1ccccc1)(c1ccccc1)c1ccccc1
outcome [1]: inactive
outcome [2]: inactive
outcome [3]: inactive
Potency [4]: inactive
outcome [5]: inactive
Potency [6]: inactive
Potency [7]: inactive
Potency [8]: inactive

O=S(=O)(O)c1cc(O)c(O)c(S(=O)(=O)O)c1
outcome [1]: inactive
outcome [2]: inactive
outcome [3]: inactive
Potency [4]: inactive
Potency [6]: inactive
Potency [7]: inactive
Potency [8]: inactive

COc1cc(C(=O)OC(COCCC(C)C)CN2CCOCC2)cc(OC)c1OC (stereo unspecified)
outcome [1]: inactive
outcome [2]: inactive
outcome [3]: inactive
Potency [4]: inactive
outcome [5]: inactive
Potency [6]: inactive
Potency [7]: inactive
Potency [8]: inactive

NC(=O)Cc1cccc2ccccc12
outcome [1]: inactive
outcome [2]: inactive
outcome [3]: inactive
Potency [4]: inactive
outcome [5]: inactive
Potency [6]: inactive
Potency [7]: inactive
Potency [8]: inactive

Cc1ncc(COP(=O)(O)O)c(C=O)c1O
outcome [1]: inactive
outcome [2]: inactive
outcome [3]: inactive
Potency [4]: inactive
outcome [5]: inactive
Potency [6]: inactive
Potency [7]: inactive
Potency [8]: inactive

COc1c(N2CCNC(C)C2)c(F)cc2c(=O)c(C(=O)O)cn(C3CC3)c12 (stereo unspecified)
outcome [1]: inactive
outcome [2]: inactive
outcome [3]: inactive
Potency [4]: inactive
outcome [5]: inactive
Potency [6]: inactive
Potency [7]: inactive
Potency [8]: inactive

CCOc1ccc2nc(S(N)(=O)=O)sc2c1
outcome [1]: inactive
outcome [2]: inactive
outcome [3]: inactive
Potency [4]: inactive
outcome [5]: inactive
Potency [6]: inactive
Potency [7]: inactive
Potency [8]: inactive

CCCCN(CCC(=O)OCC)C(C)=O
outcome [1]: inactive
outcome [2]: inactive
outcome [3]: inactive
Potency [4]: inactive
outcome [5]: inactive
Potency [6]: inactive
Potency [7]: inactive
Potency [8]: inactive

C=CN1CCCCCC1=O
outcome [1]: inactive
outcome [2]: inactive
Potency [4]: inactive
outcome [5]: inactive
Potency [6]: inactive
Potency [7]: inactive
Potency [8]: inactive

C=C(C)C(=O)OCCOCCOCCOCCOC(=O)C(=C)C
outcome [1]: inactive
outcome [2]: inactive
outcome [3]: inactive
Potency [6]: inactive
Potency [7]: inactive
Potency [8]: inactive

CCCOC(=O)CC
outcome [1]: inactive
outcome [2]: inactive
Potency [4]: inactive
outcome [5]: inactive
Potency [6]: inactive
Potency [7]: inactive
Potency [8]: inactive

CC1OC1C1CCC2(C)OC2C1 (stereo unspecified)
outcome [1]: inactive
outcome [2]: inactive
Potency [4]: inactive
outcome [5]: inactive
Potency [6]: inactive
Potency [7]: inactive
Potency [8]: inactive

CCCc1nn(C)c2c(=O)[nH]c(-c3cc(S(=O)(=O)N4CCN(C)CC4)ccc3OCC)nc12
outcome [1]: inactive
outcome [2]: inactive
outcome [3]: inactive
outcome [5]: inactive
Potency [6]: inactive
Potency [7]: inactive

CCCC[N+](C)(CCCC)CCCC
outcome [1]: inactive
outcome [3]: inactive
Potency [4]: inactive
outcome [5]: inactive
Potency [6]: inactive
Potency [7]: inactive
Potency [8]: inactive
